Bioassay records as filed in PubChem BioAssay.
Shown are actives, neighbours in structure and some others; about 1.4% of the full set was active somewhere.
MBD2 inh: inhibitors of human MBD2 binding to methylated oligonucleotide | TR-FRET | inhibition, % at 4.4 µM | hit rate 0.31% among 370,000 | AID 686964; in the data active = inhibition above about 13%
Target sequence (Q9UBB5 whole entry, looked up): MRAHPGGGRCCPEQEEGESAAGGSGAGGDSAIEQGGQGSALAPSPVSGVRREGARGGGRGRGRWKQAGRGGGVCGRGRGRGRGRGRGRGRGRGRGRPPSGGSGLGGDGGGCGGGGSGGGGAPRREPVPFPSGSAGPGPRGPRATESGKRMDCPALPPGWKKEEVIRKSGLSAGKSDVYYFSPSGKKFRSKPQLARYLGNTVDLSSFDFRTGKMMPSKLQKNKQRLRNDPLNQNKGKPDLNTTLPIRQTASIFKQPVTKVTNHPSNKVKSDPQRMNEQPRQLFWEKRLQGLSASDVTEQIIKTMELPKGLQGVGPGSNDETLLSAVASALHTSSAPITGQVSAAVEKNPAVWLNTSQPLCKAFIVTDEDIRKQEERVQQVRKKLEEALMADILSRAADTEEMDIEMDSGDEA
Casp6 inh: inhibitors of human caspase-6. P55212. purified caspase-6, Z-VEID-R110 cleavage fluorescence. inhibition, % at 12.5 µM. hit rate 0.53% among 350,000. AID 686996;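 active = mean inhibition across replicates at least about 35%, with every replicate also reaching that limit, limit read from the data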;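 note: 0% = median of neutral control wells and 100% = no fluorescence left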
Target sequence (P55212 24-179 limits assumed): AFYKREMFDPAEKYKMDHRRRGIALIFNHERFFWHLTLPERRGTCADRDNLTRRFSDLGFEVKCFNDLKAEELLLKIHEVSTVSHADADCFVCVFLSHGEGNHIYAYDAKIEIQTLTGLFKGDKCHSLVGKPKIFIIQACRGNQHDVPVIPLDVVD
Target sequence (P55212 194-293 limits assumed): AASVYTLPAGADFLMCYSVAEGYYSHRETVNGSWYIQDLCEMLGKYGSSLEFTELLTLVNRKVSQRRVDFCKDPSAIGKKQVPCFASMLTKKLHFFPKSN
LEDGF integ inh: blocks HIV-1 LEDGF/p75-dependent DNA integration | hit rate 0.64% among 370,000 | TR-FRET IN-LEDGF/p75 DNA integration, Eu/Cy5 | inhibition, % at 3.7 µM;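 active = inhibition above the screen-wide mean plus 3 SD, cut at about 13% in these data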;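 note: signal is the Cy5 over europium emission ratio at 671 and 618 nm; 0% = plate median of compound wells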
UHRF1 binding: UHRF1 methyl-DNA binding inhibition; hit rate 0.75% among 370,000; inhibition, % at 4.4 µM; AID 687016; UHRF1 binding to methylated oligo, TR-FRET; in the data active = inhibition above about 21%;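 note: UHRF1 SRA domain binding a hemimethylated CpG hairpin DNA probe; 0% = median of test compound wells and 100% = reference inhibitor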
UHRF1 ctr MBD2: counter-screen for MBD2 inhibitors: human UHRF1 methylated DNA binding inhibitors; shares compounds with MBD2 inh; hit rate 25% among 1,000; inhibition, % at 4.4 µM; UHRF1 binding to methylated oligonucleotide, TR-FRET; in the data active = inhibition above about 21%;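 note: UHRF1 SRA domain binding a labeled hemimethylated CpG hairpin DNA; 0% = vehicle only and 100% = reference inhibitor with vehicle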
MBD2 confirm: confirmation of human MBD2-DBD methylated oligonucleotide binding inhibitors; shares compounds with MBD2 inh; TR-FRET MBD2-DBD binding to methylated oligonucleotide; inhibition, % at 4.4 µM; hit rate 26% among 1,000; AID 720531
IN multimer up: counter-screen for LEDGF/p75 integration inhibitors: HIV-1 integrase multimerization activators | activation, % at 7.7 µM | shares compounds with LEDGF integ inh | hit rate 17% among 2,000 | TR-FRET HIV-1 integrase multimerization, biochemical; in the data active = activation above about 8.9%
TRFRET interf: TR-FRET optical interference, LEDGF/p75 integration counter-screen | 2,000 tested, under 10 active | TR-FRET optical interference counterscreen, HIV-1 IN multimerization | inhibition, % at 7.7 µM | AID 1053135 | shares compounds with LEDGF integ inh;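 active = inhibition above the mean over all tested compounds plus 3 SD, which no compound reached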;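 note: 0% = integrase with antibodies and DMSO and 100% = antibodies without integrase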
LEDGF integ conf: confirmation of HIV-1 LEDGF/p75-dependent integration inhibitors | TR-FRET LEDGF/p75-dependent HIV-1 integration, biochemical | shares compounds with LEDGF integ inh | hit rate 36% among 2,000 | inhibition, % at 3.7 µM | AID 1053136
Numbers without * were called inactive; nt = no result given. Cut-off read from the data, not from the text of the source, unless noted: active = inhibition above about 14%; inactive = the rest.

SMILES	MBD2 inh	Casp6 inh	LEDGF integ inh	UHRF1 binding	UHRF1 ctr MBD2	MBD2 confirm	others
CC(Cc1cccs1)NCc1ccccc1 (centres undefined)	0	-3	-2	29*	nt	nt
O=C1NC(=O)N(CCc2ccc(F)cc2)C(=O)/C1=C/c1ccco1	74*	83*	80*	97*	23*	16*	IN multimer up=8;TRFRET interf=-31;LEDGF integ conf=16*
O=C(Cc1cccnc1)N1CCCCN2[C@H](CO)[C@H](c3ccc(C#CC4CCCC4)cc3)[C@H]2C1	nt	0	nt	nt	nt	nt
CCOCCCn1c(N)c(C(=O)Nc2sc3c(c2C(=O)OC)CCCC3)c2nc3ccccc3nc21	14*	nt	31*	14	6	2	IN multimer up=2;TRFRET interf=-10;LEDGF integ conf=-2
COc1ccc(CN2C(=O)NC(=O)/C(=C\c3ccco3)C2=O)cc1	3	82*	14*	13	nt	nt	IN multimer up=6;TRFRET interf=-21;LEDGF integ conf=18*
O=C1NC(=S)N(c2ccccc2)C(=O)/C1=C/c1ccco1	58*	95*	54*	91*	100*	89*	IN multimer up=14*;TRFRET interf=-49;LEDGF integ conf=73*
CN(C)c1ccc(/C=C2\C(=O)NC(=O)N(CCc3ccc(F)cc3)C2=O)cc1	0	4	-1	-2	nt	nt
COC1C(C)OC(OC2CC(C)(O)Cc3cc4c(c(O)c32)C(=O)c2c(O)cc3c(c2C4=O)OC2OC3(C)C(O)C(N(C)C)C2O)C(OC)C1(C)OC (centres undefined)	107*	18	3	97*	102*	109*
C[C@H]1CN([C@@H](C)CO)C(=O)CCCn2nncc2CO[C@@H]1CN(C)C(=O)Oc1ccc2ccccc2c1	nt	3	nt	nt	nt	nt
Cc1ccc(OC(=O)N(C)C[C@@H]2OCc3ccccc3-c3c(n(C)c4ccccc34)C(=O)N([C@@H](C)CO)C[C@@H]2C)cc1	nt	-1	nt	nt	nt	nt
COC(=O)C1=C(c2ccc(F)cc2OCc2ccccc2)C[C@@H]2CC[C@H]1N2C(=O)NCCOc1ccccc1Cl	16*	-1	-2	1	-3	2
O=P(O)(O)Oc1ccccc1P(=O)(c1ccccc1)c1ccccc1	-1	-1	3	1	nt	nt
CCN1C(=O)C(=C/C=C/c2ccco2)C(=O)N(CC)C1=S	6	58*	39*	30*	nt	nt	IN multimer up=2;TRFRET interf=-8;LEDGF integ conf=51*
Cc1ccc(/C=C2/C(=O)NC(=O)N(CCc3ccc(F)cc3)C2=O)o1	-2	nt	-2	-7	nt	nt
O=C1NC(=O)N(CCC2=CCCCC2)C(=O)/C1=C\c1cccs1	8	37*	2	6	nt	nt
CCN(CC)c1ccc(/C=C2/C(=O)NC(=O)N(Cc3ccco3)C2=O)cc1	18*	nt	71*	72*	29*	14*	IN multimer up=6;TRFRET interf=-29;LEDGF integ conf=30*
CCCCn1c(NS(=O)(=O)c2ccc(C)cc2)c(C(=O)OCC)c2nc3ccccc3nc21	0	-1	32*	13	nt	nt	IN multimer up=1;TRFRET interf=-4;LEDGF integ conf=11
O=C(O)COc1ccc(Cl)cc1Cl	1	1	2	0	nt	nt
O=C(Cc1cccnc1)N1CCCCN2[C@H](C1)[C@@H](c1ccc(/C=C/c3ccccc3)cc1)[C@@H]2CO	nt	-6	nt	nt	nt	nt
C#CCCC[C@@H]1OC(=O)CNC(=O)C([C@@H](C)CC)NC(=O)[C@@H]2CCCN2C(=O)C([C@@H](C)CC)OC(=O)[C@H](Cc2ccccc2)N(C)C(=O)[C@H](C(C)C)NC(=O)C1(C)C (some centres undefined)	15*	1	5	43*	7	2
COc1ccc(CN2C(=O)NC(=O)/C(=C\c3cc(OC)c(OC)c(OC)c3)C2=O)cc1	-6	5	-2	-5	nt	nt
COc1ccccc1/C=C1\C(=O)NC(=S)N(c2ccccc2)C1=O	-2	nt	5	1	nt	nt
N#Cc1cccc(-c2ccc([C@@H]3[C@@H](CO)N4CCCCN(C(=O)Cc5ccncc5)C[C@H]34)cc2)c1	nt	0	nt	nt	nt	nt
CCCN1[C@@H]2c3ccc(-c4ccc(OC)cc4)c(=O)n3C[C@H]1[C@H](CO)[C@H]2C(=O)OC	nt	1	nt	nt	nt	nt
Clc1ccc(CNCCc2ccc3c(c2)OCO3)cc1	0	-4	3	-1	nt	nt
SMILES	MBD2 inh	Casp6 inh	LEDGF integ inh	UHRF1 binding	UHRF1 ctr MBD2	MBD2 confirm	others
Cc1cccc(OCCn2cccc2/C=C2/C(=O)NC(=O)N(Cc3ccco3)C2=O)c1	4	44*	50*	49*	nt	nt	IN multimer up=4;TRFRET interf=-15;LEDGF integ conf=24*
COC(=O)[C@@H]1[C@@H](CO)[C@@H]2Cn3c(ccc(-c4cccc(F)c4)c3=O)[C@H]1N2C(=O)CC1CC1	nt	-2	nt	nt	nt	nt
N#Cc1cccc(-c2ccc([C@H]3[C@H](CO)N4CCCCN(C(=O)Cc5ccccc5)C[C@@H]34)cc2)c1	nt	0	nt	nt	nt	nt
O=C(O)[C@H]1[C@H](CO)[C@H]2Cn3c(ccc(-c4ccncc4)c3=O)[C@@H]1N2C(=O)C1CCCC1	nt	0	nt	nt	nt	nt
COC(=O)C1=C(c2ccc(-c3ccccc3)c(F)c2)C[C@@H]2CC[C@H]1N2C(=O)NCCOc1ccc(OC)cc1	-7	2	15*	7	nt	nt	IN multimer up=-2;TRFRET interf=8;LEDGF integ conf=-6
COC(=O)C1=C(c2c(C)noc2C)C[C@@H]2CC[C@H]1N2C(=O)N1CCC(O)CC1	28*	2	0	0	4	2
COc1ccc(C#Cc2ccc([C@@H]3[C@H]4CN(C(=O)Cc5cccnc5)CCCCN4[C@H]3CO)cc2)cc1	nt	0	nt	nt	nt	nt
CCOc1cccc(N2C(=O)/C(=C/c3ccco3)C(=O)NC2=S)c1	12	87*	22*	50*	nt	nt	IN multimer up=9.8*;TRFRET interf=-49;LEDGF integ conf=76*
NCC(CC(=O)O)c1ccc(Cl)cc1 (centres undefined)	9	nt	1	25*	nt	nt
COC(=O)C(O)(c1c(C)[nH]n(-c2ccccc2)c1=O)C(F)(F)F (centres undefined)	-8	nt	26*	-1	nt	nt	IN multimer up=1;TRFRET interf=-4;LEDGF integ conf=12
CCc1ccc(N2C(=O)NC(=O)/C(=C/c3cccn3CCOc3ccc(C)cc3)C2=O)cc1	2	10	-2	0	nt	nt
O=P(O)(Oc1ccccc1)c1ccccc1	8	1	6	21*	nt	nt
CCc1ccccc1NC(=O)CNC1CCCCC1	2	-2	-3	2	nt	nt
COCC(=O)N1[C@@H]2c3ccc(C4=CCCC4)c(=O)n3C[C@H]1[C@H](CO)[C@H]2C(=O)OC	nt	4	nt	nt	nt	nt
CCCCn1c(NC(=O)c2ccco2)c(C(=O)OCC)c2nc3ccccc3nc21	10	nt	30*	17	nt	nt	IN multimer up=-2;TRFRET interf=6;LEDGF integ conf=62*
COc1ccc(C#Cc2ccc([C@H]3[C@H](CO)N4CCCCN(C(=O)Cc5cccnc5)C[C@@H]34)cc2)cc1	nt	0	nt	nt	nt	nt
Clc1cccc(CNCCc2ccc3c(c2)OCO3)c1	2	nt	15*	0	nt	nt	IN multimer up=0;TRFRET interf=0;LEDGF integ conf=-2
Cc1ccc(OC(=O)N(C)C[C@H]2OCc3ccccc3-c3c(n(C)c4ccccc34)C(=O)N([C@H](C)CO)C[C@@H]2C)cc1	nt	-1	nt	nt	nt	nt
